# Screening data from PubChem BioAssay.
# POLH inh: inhibitors of human DNA polymerase eta; Q9Y253; recombinant Pol eta, fluorescent DNA replication assay; Potency, µM (top dose mostly 114 µM), for inactives: at the top dose activity change, negative = inhibition, hits mostly inhibitors; 390,000 compounds, 1.2% hits; further: potency means the concentration at half of the fitted maximal effect; on the % scale 0 is the no-effect control and ±100 the full control effect
#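 Pol eta (10 nM) was preincubated with compounds for 15 min at room temperature, after which fluorescent replication substrate (50 nM final) was added to start the reaction. Fluorescence was read kinetically at 0 and 10 min.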
# POLK inh: inhibitors of human DNA polymerase kappa; Q9UBT6; AID 588579; Potency, µM (top dose mostly 107 µM), inactives show at the top dose activity, negative = inhibition, usual class: inhibitors; purified Pol kappa, fluorescent DNA synthesis assay, 10 min; 400,000 compounds, 0.53% hits; further: potency means the concentration at half of the fitted maximal effect; on the % scale 0 is the no-effect control and ±100 the full control effect
#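 Enzyme at 10 nM met test compounds for 15 min at room temperature. Substrate addition (50 nM final) began the reaction, which was monitored by fluorescence at 0 and 10 min.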
# 12-LOX inh: ALOX12 (human) lipoxygenase inhibition; P18054; AID 1671190; purified 12hLO, xylenol orange hydroperoxide absorbance; 580,000 compounds, 1.1% hits; Potency, µM (series often up to 108 µM), without a hit: at the highest dose activity change, negative = inhibition, actives largely listed as inhibitors; further: potency means the concentration at half of the fitted maximal effect; on the % scale 0 is the no-effect control and ±100 the full control effect
#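 Purified human 12hLO at 150 nM in 25 mM Hepes, 0.01% Triton X-100, pH 7.0, preincubated 15 min at room temperature with compound. Reaction started with 40 uM arachidonic acid, 30 min at room temperature. Hydroperoxide measured by Fe-xylenol orange, 573/405 nm absorbance ratio.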
# Pol beta inh: blocks human DNA polymerase beta activity | P06746 | Pol beta primer extension/strand displacement, fluorescence kinetic | Potency, µM (highest dose often 114 µM), for the others: at the highest dose activity change, negative = inhibition, hits mostly inhibitors | 340,000 compounds, 1.3% hits | AID 485314; further: potency means the concentration at half of the fitted maximal effect; on the % scale 0 is the no-effect control and ±100 the full control effect
#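 10 nM enzyme + cpd, 15 min RT; start with substrate 50 nM final; read 0 min and after 10 min RT. Corrected, normalized data; 4-parameter Hill curve fit.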
# PI5P4K alpha inh: blocks human PI5P4K alpha kinase activity. 330,000 compounds, 1.2% hits. P48426. PI5P4Kalpha enzyme, ADP-Glo luminescence, 60 min; active compounds read low. max response, %. AID 652105; active means max response of -50% or lower; inconclusive means between -30% and -50%; inactive means -30% or higher; further: value at the top dose of about 77 µM; on the % scale 0 is the no-effect control and ±100 the full control effect
# Target sequence (P48426 whole entry, looked up): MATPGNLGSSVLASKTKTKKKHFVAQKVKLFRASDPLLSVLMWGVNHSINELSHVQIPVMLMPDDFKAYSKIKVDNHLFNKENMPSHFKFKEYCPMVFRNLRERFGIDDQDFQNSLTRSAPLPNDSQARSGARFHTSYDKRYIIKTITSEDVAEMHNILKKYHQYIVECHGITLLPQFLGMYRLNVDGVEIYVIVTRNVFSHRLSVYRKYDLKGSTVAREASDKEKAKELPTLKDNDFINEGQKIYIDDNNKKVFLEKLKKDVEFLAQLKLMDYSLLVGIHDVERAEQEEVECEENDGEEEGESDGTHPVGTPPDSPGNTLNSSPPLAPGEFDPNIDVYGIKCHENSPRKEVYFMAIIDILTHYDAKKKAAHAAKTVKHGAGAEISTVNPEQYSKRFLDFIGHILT
#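 Human PI5P4Kalpha with substrate in 0.038 M HEPES pH 7.4, 0.28 mM EGTA, 0.1% CHAPS, 5% DMSO; reaction started with 5 microM ATP (final), 60 min at room temperature. ADP formed read by ADP-Glo luminescence.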
# POLI inh: inhibitors of human DNA polymerase iota. Q9UNA4. Pol iota fluorescent replication assay, 10 min. Potency, µM (top dose mostly 115 µM), for the others: top-dose activity, negative = inhibition, hits mostly inhibitors. 390,000 compounds, 1% hits. AID 588590; further: potency means the concentration at half of the fitted maximal effect
#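 Pol iota at 10 nM preincubated 15 min with compounds at room temperature; reaction started with fluorescent substrate, 50 nM final. Fluorescence read kinetically at 0 and 10 min; buffer-only wells as negative control.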
# Active calls of the source: *; i = inactive; ? = inconclusive; nt = not tested or not shown; ! = not confirmed by another sample; [ ] = dose if it differs, or a comment. A selection: hits, their analogues and other compounds. The true share with any hit is near 2.9%. Unless noted, the call rests on the fitted dose curve; in most records, active means well fitted inhibition curve with a large enough effect; inconclusive means small, poorly fitted or top-dose-only effect, or another doubt; inactive means no such curve, though single readings can be large or run the other way.
SMILES,POLH inh,POLK inh,12-LOX inh,Pol beta inh,PI5P4K alpha inh,POLI inh
N/C(=N\OC(=O)c1ccc(F)cc1)c1nonc1N,-12.9%,-0.4%,7.8%,38.5%,-17.4,1.2%
Cc1ccc(NC(=O)CSc2ccc3nnc(-c4ccccn4)n3n2)cc1,-6.8%,-15.9%,-6.1%,23.2%,-1.2,15.1%
FC(F)(F)c1nc(=S)c2ccccc2[nH]1,-8.7%,11.1%,28.2µM*,11.1%,-28.1,-0.3%
CN1CCN(CCCNC(=O)C(=O)Nc2ccc3cc[nH]c3c2)CC1,nt,nt,-18.5%,nt,nt,nt
CCOc1ccc(CNC(=O)CN(C(=O)C2=C(C)OCCS2)c2ccc(Cl)cc2)cc1OC,nt,nt,-9.7%,nt,nt,nt
CN1CCc2[nH]c3ccc(C(=O)NN)cc3c2C1,-16.4%,?,0.2%,39.8µM*,nt,?
O=C(NCc1ccco1)c1cccs1,?,-15.0%,0.0%,-9.6%,-15.4,?
CCOC(=O)C1=C(C)N(Cc2ccccc2)C(=O)NC1c1ccccc1OS(=O)(=O)c1ccccc1[N+](=O)[O-] (configuration not stated),-14.9%,5.7%,-7.2%,nt,-0.9,14.0%
COc1ccc(C(=O)N/N=C/c2ccc(OC)c(CN3CCCc4ccccc43)c2)cc1,-3.1%,-20.4%,3.1%,20µM*,-6.4,44.0%
CC1(C)Cc2[nH]c(=S)c(C#N)cc2CO1,6.0%,-4.5%,-19.2%,?,-87.7*,?
Cc1ccc(Cn2cccc(NS(C)(=O)=O)c2=O)cc1,-8.4%,-16.0%,7.08µM*,8.7%,-10.4,99.8%
CN(C)Cc1ccccc1-c1nc(NC2CCNCC2)c2ccccc2n1,nt,14.1µM*,-17.6%,nt,nt,nt
Cc1nc2cc(N=NC3=C(O)CCCC3=O)ccc2s1,-16.1%,-28.1%,?,-26.0%,-23.5,50.1µM*
CNC(=O)C1CC(=O)N(c2ccc(OCC(=O)Nc3ccccc3)cc2)C1 (configuration not stated),31.6µM*,-22.4%,0.0%,nt,-65.8*,7.5%
CCOC(=O)c1sc(N2C(=O)C(O)=C(C(=O)c3ccc(C)o3)C2c2ccc(OC)c(OC)c2)nc1C (configuration not stated),-7.8%,-6.5%,-49.3%,-11.9%,-10.6,8.8%
COC(=O)[C@H]1[C@H](CO)[C@H]2Cn3c(ccc(Br)c3=O)[C@H]2N1C(=O)c1ccccn1,nt,nt,0.794µM*,nt,nt,nt
Cc1ccc(C)n1Cc1ccc(C(=O)O)cc1,-98.4%,1.26µM*,nt,2.82µM*,nt,0.708µM*
CC(Cc1ccccc1)=NNc1ccc([N+](=O)[O-])cc1[N+](=O)[O-],-7.6%,4.9%,-10.7%,nt,3.2,26.7%
COc1ccc(-c2cc(N3CCCC(NC(=O)c4sccc4C)C3)n[nH]2)cc1 (configuration not stated),nt,nt,66.9%,nt,nt,nt
CC(C)c1ccc(C2C(C#N)=C(SCC(N)=O)NC3=C2C(=O)CCC3)cc1 (configuration not stated),nt,nt,44.7µM*,nt,nt,nt
CCn1c(SCC(=O)N/N=C/C=C/c2ccco2)nc2ccccc21,50.1µM*,-48.9%,?,22.4µM*,?,20µM*
O=C(COc1ccccc1)N1CCC(c2nc(C3CCOCC3)no2)C1 (configuration not stated),nt,nt,31.4%,nt,nt,nt
CN(C)c1ccc(-c2sc(Nc3ccccc3)n[n+]2-c2ccc(F)cc2)cc1,-8.2%,-1.2%,44.7µM*,7.1%,-5.5,?
O=c1c2ccccc2nc(SCc2cc(=O)n3ccsc3n2)n1CCCO,nt,nt,nt,31.6µM*,nt,nt
CC(=O)Nc1ccc(-c2csc(Nc3ccc(O)c(C(=O)O)c3)n2)cc1,nt,nt,39.8µM*,nt,nt,nt
SMILES,POLH inh,POLK inh,12-LOX inh,Pol beta inh,PI5P4K alpha inh,POLI inh
O=C(NCc1ccco1)c1cc2ccccc2c(=O)o1,?,?,i,44.7µM*,?,?
Cc1cccc(C=Nc2ccc3c(c2)oc2ccccc23)c1O,-17.0%,-5.1%,-7.6%,-6.9%,10.4,13.6%
O=C(CCC1CCCC1)N1CCN(c2nc3ccccc3o2)CC1,nt,nt,4.5%,nt,nt,nt
c1ccc(-c2nnn(Cc3coc(-c4ccccc4)n3)n2)cc1,nt,nt,-10.7%,nt,nt,nt
CCn1c(SCC(=O)NCc2ccco2)nnc1-c1ccco1,nt,nt,5.4%,nt,nt,nt
Cc1c(NC(=O)c2ccc(C#N)cc2F)cccc1-c1nc2ccccc2o1,nt,nt,14.6%,nt,nt,nt
O=C(O)c1cc(C(=O)O)cc(N2C(=O)c3ccccc3C2=O)c1,nt,nt,1.0%,nt,nt,nt
COc1ccc(CNC(=O)Nc2cn(CC(C)C)c(=O)c3ccccc23)c(OC)c1,-16.1%,-0.9%,0.0%,31.2%,nt,22.4µM*
CCc1nc2ccc(C(=O)N(CC)CC(=O)Nc3c(F)cccc3F)cc2nc1CC,35.5µM*,-44.8%,1.2%,nt,-5.7,?
O=C(O)c1ccc(COc2ccccc2/C=C2\NC(=O)N(Cc3ccc(F)cc3)C2=O)cc1,?,-21.4%,?,?,-6.1,?
S=C1NC(c2cccs2)=CC(c2ccc(Br)cc2)N1 (configuration not stated),-11.1%,-9.6%,39.8µM*,2.9%,-8.9,-26.8%
CCOC(=O)C(=O)Nc1ccc(S(=O)(=O)Nc2ncccn2)cc1,-4.5%,-12.9%,3.6%,89.1µM*,nt,-11.3%
COC(=O)CC(NC(=S)NC(=O)c1ccccc1)c1ccc(Br)cc1 (configuration not stated),-19.4%,5.7%,7.94µM*,?,10.6,-13.7%
CSc1cccc(NC(=O)CN(Cc2ccc(Cl)cc2)S(C)(=O)=O)c1,-3.0%,-10.2%,4.1%,-4.3%,nt,89.1µM*
COc1ccccc1Cc1c(-c2ccc(F)cc2)nc2ccc(Br)cn12,nt,nt,-22.6%,nt,-18.2,nt
S=c1[nH]c(=S)c2[nH]cnc2[nH]1,nt,-10.7%,nt,nt,nt,79.4µM*
Cc1cc(N2C(=O)C(O)=C(C(=O)c3ccco3)C2c2ccc([N+](=O)[O-])cc2)no1 (configuration not stated),-6.5%,-16.4%,44.7µM*,12.2%,2.4,?
CCn1nc(C(=O)OC(C)C(=O)c2ccc(C(C)(C)C)cc2)c2ccccc2c1=O (configuration not stated),nt,nt,41.9%,nt,nt,nt
N#CCOc1ccc(NC(=O)c2cc(=O)[nH]c3ccccc23)cc1,nt,nt,-1.5%,nt,nt,nt
O=C(NC(NC(=O)c1cccc(Cl)c1)c1ccccc1)c1cccc(Cl)c1,nt,nt,-10.6%,nt,nt,nt
Cc1cc2oc(=O)cc(CN3CCCCC3C)c2cc1C (configuration not stated),-12.2%,0.0%,11.2µM*!,0.2%,-1.9,7.9%
O=C(CSc1ncnc2sc3c(c12)CCCC3)Nc1ccc(Cl)cn1,nt,nt,6.7%,nt,nt,nt
CCN(CC)S(=O)(=O)c1ccc(Oc2ccc3c(C)cc(=O)oc3c2)c([N+](=O)[O-])c1,nt,nt,56.9%,nt,nt,nt
